Calls of active or inactive are those of the source. Calls follow the shape of the dose curve; as a rule, active = well fitted inhibition curve with a large enough effect; inconclusive = small, poorly fitted or top-dose-only effect; inactive = flat fitted curve, though single readings scatter.
Biological target: DNA dC->dU-editing enzyme APOBEC-3G (Homo sapiens) (UniProt Q9HC16)
Test: qHTS for inhibitors of Vif-A3G interactions: Validation (AID 588379)
Details: Vif-A3G protein interaction assay; series mostly up to 46.1 µM
Method in brief: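 Yellow fluorescence (Ex 488, Em 500-530) of Vif-coexpressing HeLa A3G-eYFP cells, scanned by Acumen cytometer, reports blocked A3G degradation. Cells plated at 700/well overnight at 37 deg C before compound addition, then a further overnight compound incubation at 37 deg C.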

Chain of DNA dC->dU-editing enzyme APOBEC-3G (Homo sapiens) (Q9HC16 whole entry, looked up): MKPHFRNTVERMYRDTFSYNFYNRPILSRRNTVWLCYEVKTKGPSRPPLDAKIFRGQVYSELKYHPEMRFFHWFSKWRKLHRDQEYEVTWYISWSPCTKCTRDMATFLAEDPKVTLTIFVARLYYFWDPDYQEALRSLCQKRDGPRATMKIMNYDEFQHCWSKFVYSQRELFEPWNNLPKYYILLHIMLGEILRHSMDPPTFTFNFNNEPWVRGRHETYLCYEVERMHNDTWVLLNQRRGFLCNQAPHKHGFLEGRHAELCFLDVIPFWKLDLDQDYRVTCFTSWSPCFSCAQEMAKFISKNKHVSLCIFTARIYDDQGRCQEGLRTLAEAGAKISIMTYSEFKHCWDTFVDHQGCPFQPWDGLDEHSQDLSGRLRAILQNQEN

| SMILES | outcome |
| --- | --- |
| C[C@]12CCC3C(CC[C@]4(O)C[C@@H](O)CC[C@]34C=O)[C@@]1(O)CC[C@@H]2C1=CC(=O)OC1 (stereo not given in full) | inactive |
| CC1=CC(=O)c2c(O)cccc2C1=O | inactive |
| CC1(C)S[C@H]2[C@@H](N)C(=O)N2[C@H]1C(=O)O | inactive |
| C/C=C1/C[C@@H](C)[C@](O)(CO)C(=O)OCC2=CCN3CC[C@@H](OC1=O)C23 (stereo not given in full) | inactive |
| COc1cc2c(cc1OC)-c1c(OC)c(OC)c(C=O)c3c1[C@H](C2)N(C)CC3 | inactive |

Reference: PubChem BioAssay (NCATS)
